For the assay, the system named is MILI (PIWIL2) piRISC loaded with L1MC piRNA (26 nt). The assay can be described thus: pre-steady-state target cleavage rate (min^-1); guide: L1MC piRNA 5'p-UAACUAAAUACUAUGCAAGCUGUAGG; MIWI and MILI are mouse PIWI proteins and EfPiwi is from a freshwater sponge; tags in brackets are library labels; higher = faster piRNA-guided slicing of the target. The gist of the method: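 Active affinity-purified piRISC (1 nM) loaded with one synthetic guide was mixed with a transcribed, DNA-blocked target RNA library (0.1 nM), with or without 500 nM GTSF1 partner protein, in HEPES–potassium acetate buffer at 33 °C for 0–8 or 0–960 min. Uncleaved targets were sequenced, normalised to depth and to weakly complementary targets, and pooled across three trials, with k3 capped at 0.0001 min^-1. The pre-steady-state cleavage rate was determined with a burst-and-steady-state fit.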

[1] abbreviates: auxiliary factor: 500 nM mouse GTSF1.
The mark [2] stands for this setting: auxiliary factor: none (no GTSF1).

± gives the standard deviation.

In the case of UCCUGGAUCAGCUUUGCAUAGUAUUUAGUUA, the “pre-steady-state target cleavage rate” value is, setting by setting: under setting [1], 0.297 ± 0.016; under setting [2], 0.0075 ± 0.0028.

Consider UCCUGGAUGUGGAAGCAUAGUAUUUAGUAA, for which the “pre-steady-state target cleavage rate” value under setting [1] was determined as 0.0306 ± 0.0062 and the “pre-steady-state target cleavage rate” value under setting [2] is 0.00424 ± 0.0024.

As to UCCUGGAUGAGCAUGCAUAGUAUUUACUUA, the “pre-steady-state target cleavage rate” value runs as follows: under setting [1], 0.122 ± 0.029; under setting [2], 0.00352 ± 0.0028.

With UCCUGGAUCAGCUUGCAUAGUUUAUAGUUA, the “pre-steady-state target cleavage rate” value amounted to 0.0204 ± 0.008 under setting [1] and 0.00545 ± 0.0025 under setting [2].

UCCUGGAUGUCGUUGCUUAGUAUUUAGUUA: the “pre-steady-state target cleavage rate” value under setting [1] was determined as 0.0857 ± 0.011 and the “pre-steady-state target cleavage rate” value under setting [2] came out at 0.00861 ± 0.002.

On to “UCCUGGAUGUCGAUGCAUAGUAUUUAGUUU [g2:g17:cont:t1U]”, for which the “pre-steady-state target cleavage rate” value came to 0.09 ± 0.011 under setting [1] and 0.00618 ± 0.0021 under setting [2].

UCCUGGUACAGCUUGGUAAGUAUUUAGUUA: the “pre-steady-state target cleavage rate” value is 0.113 ± 0.018 under setting [1] and 0.00809 ± 0.0033 under setting [2].

For the sequence UCCUGGAUGUCCUUGCAUAGUUAUUUAGUUA, the “pre-steady-state target cleavage rate” value is 0.0103 ± 0.0056 under setting [1] and 0.00393 ± 0.0027 under setting [2].

On to UCCUGGAACAGCUUGCAUAGUUAUUUAGUUA, for which the “pre-steady-state target cleavage rate” value under setting [1] was determined as 0.0126 ± 0.0059 and the “pre-steady-state target cleavage rate” value under setting [2] was found to be 0.00339 ± 0.0029.

For the sequence UCCUGGAUGAGGUUGCAUAGUUUUUAGUUA, the “pre-steady-state target cleavage rate” value turned out to be 0.00694 ± 0.0049 under setting [1] and 0.00583 ± 0.0024 under setting [2].

Consider UCCUGGUACACGAUGCAUAGUAUUUAGUUA, for which the “pre-steady-state target cleavage rate” value was found to be 0.252 ± 0.058 under setting [1] and 0.00395 ± 0.0035 under setting [2].

With UCCUGGUACACGCUUGCAUAGUAUUUAGUUA, the “pre-steady-state target cleavage rate” value runs as follows: under setting [1], 0.167 ± 0.046; under setting [2], 0.0158 ± 0.0071.

For the sequence UCCUGGAUGAGCUUGCAUCGUAUUUAGUUA, the “pre-steady-state target cleavage rate” value was determined as 0.0594 ± 0.0092 under setting [1] and 0.00554 ± 0.0025 under setting [2].

Regarding UCCUGGAUGAGCUUGCAUAGGUAUUUAGUUA, the “pre-steady-state target cleavage rate” value under setting [1] is 0.00411 ± 0.0031 and the “pre-steady-state target cleavage rate” value under setting [2] was determined as 0.00493 ± 0.0023.

As to UCCUGGAUGUCGUUGCAUAGUAUUCUAGUUA, the “pre-steady-state target cleavage rate” value is, setting by setting: under setting [1], 0.18 ± 0.045; under setting [2], 0.00434 ± 0.0027.

UCCUGGUACAGCAUCCAUAGUAUUUAGUUA: the “pre-steady-state target cleavage rate” value reads like this: under setting [1], 0.262 ± 0.077; under setting [2], 0.00374 ± 0.0027.

For the sequence “UCCUGGAUGUCGAUGCAUAGUAUUUAGUUG [g2:g17:cont:t1G]”, the “pre-steady-state target cleavage rate” value under setting [1] came out at 0.0776 ± 0.013 and the “pre-steady-state target cleavage rate” value under setting [2] was determined as 0.00604 ± 0.0026.

In the case of UCCUGGAACUGCUUGCAUAGUAUUAAGUUA, the “pre-steady-state target cleavage rate” value is 0.173 ± 0.022 under setting [1] and 0.00346 ± 0.0024 under setting [2].

On to UCCUGGUACAGCUUCCUUAGUAUUUAGUUA, for which the “pre-steady-state target cleavage rate” value under setting [1] was 0.288 ± 0.052 and the “pre-steady-state target cleavage rate” value under setting [2] is 0.00854 ± 0.0031.

Turning to UCCUGGUUGUGCUUGCAUAGUAUUUAGUAA, the “pre-steady-state target cleavage rate” value is, setting by setting: under setting [1], 0.0938 ± 0.02; under setting [2], 0.00427 ± 0.0031.

For UCCUGGAUGUCCAUGCAUAGUUUUUAGUUA, the “pre-steady-state target cleavage rate” value was found to be 0.0166 ± 0.0043 under setting [1] and 0.00362 ± 0.0023 under setting [2].

As for UCCUGGAUCAGCUUGCAUAGUAUAUUGUUA, the “pre-steady-state target cleavage rate” value reads like this: under setting [1], 0.118 ± 0.014; under setting [2], 0.00518 ± 0.0025.

UCCUGGAUGUCGAUGCAUAGUAUUAAGUUA: the “pre-steady-state target cleavage rate” value was 0.122 ± 0.017 under setting [1] and 0.0035 ± 0.0025 under setting [2].

Consider UCCUGGUACAGCUUGCAUAUGUAUUUAGUUA, for which the “pre-steady-state target cleavage rate” value reads like this: under setting [1], 0.00566 ± 0.0049; under setting [2], 0.00451 ± 0.0033.

Consider UCCUGGAUGUCCUUGCAUAGUCAUUUAGUUA, for which the “pre-steady-state target cleavage rate” value runs as follows: under setting [1], 0.00722 ± 0.0051; under setting [2], 0.00338 ± 0.003.

UCCUGGAUCAGCUUGAUAGUAUUUAGUUA: the “pre-steady-state target cleavage rate” value under setting [1] stood at 0.0575 ± 0.0091 and the “pre-steady-state target cleavage rate” value under setting [2] came to 0.00451 ± 0.002.

The values above are taken from the supplement of paper PMC10338343.
